Source: PubChem (Broad Institute)
Most compounds without a hit are left out; they make up all but 3% or so of the library.
Wnt bcat act – activates Wnt/beta-catenin signaling in a reporter cell assay; activator, plate reader; activation, % at 9.35 µM; 300,000 compounds, 1.2% hits; in the data active means activation above about 30%, passing the limit was not always enough; inconclusive means no clear call, values can overlap the other calls
MITF act – increases MITF-driven TRPM1 promoter luciferase signal; SK-MEL-5 TRPM1-promoter luciferase, 24 h; % of positive control, neutral wells = 0; 300,000 compounds, 0.75% hits; activation, % at 12.5 µM;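 active means mean activation of at least 80% with every replicate also reaching 80%; inconclusive means mean reaches 80% but some replicate falls short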
esBAF inh – inhibitors of esBAF chromatin remodeling in mouse ES cells | Bmi1-luciferase knock-in reporter, 24 h; 100% = twice the neutral-well signal | reporter increase, % at 12.5 µM | 350,000 compounds, 2% hits | AID 602393; in the data active means activation above about 40%; inconclusive means no clear call, values can overlap the other calls;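 further: a rise in the Bmi1 reporter signal indicates esBAF inhibition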
Statin myotox sup – suppressors of simvastatin-induced myotoxicity in C2C12 myotubes; ATP luminescence, 48 h; scaled: DMSO 0, geranylgeraniol control 100; rescue of ATP level, % at 7.49 µM; 330,000 compounds, 0.78% hits; AID 602340;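 active means mean ATP rescue above about 67%, or every replicate alone reaching that limit, limit read from the data, passing the limit was not always enough; inconclusive means no clear call, values can overlap the other calls; inactive means mean under the limit and some replicate under it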;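 further: myotubes were challenged with 10 µM simvastatin during compound exposure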
Numbers stand for hits; i = inactive; ? = inconclusive; nt = no result given.

SMILES	Wnt bcat act	MITF act	esBAF inh	Statin myotox sup
O=C(NCc1ccco1)c1cc2c(s1)CCCCC2	i	i	57	i
COc1ccc(C2CC(=O)Oc3c(C(CCN4CCCC(C)C4)c4ccc(N(C)C)cc4)c(OC)cc(OC)c32)cc1 (stereo unspecified)	i	i	i	i
COc1ccc2cc(CCC(C)=O)ccc2c1	i	108	58	i
COc1ccc(-c2cn3c(C)c(C(=O)NCCN4CCOCC4)sc3n2)cc1	nt	nt	56	i
CN(C)C(=O)c1ccc(-c2ccc3c(c2)[C@H]2[C@H](CCN2C(=O)C2CCOCC2)[C@H](CO)N3C)cc1	nt	nt	i	i
NC(=O)c1cc([N+](=O)[O-])ccc1NCc1cccc2ccccc12	i	i	i	i
C=CCOn1c(-n2nc(C)cc2C)nc2ccccc2c1=O	i	i	i	i
Cc1cc(NCc2ccccc2)n2ncc(-c3ccccc3)c2n1	i	104	i	i
COc1ccc(-n2ncc3c(NCc4ccco4)ncnc32)cc1	nt	nt	i	nt
CO[C@@H]1CN(C)C(=O)c2cc(NS(=O)(=O)c3ccccc3C)ccc2OC[C@@H](C)N(C)C[C@H]1C	nt	nt	i	i
CCOc1cc(N2CCOCC2)c(OCC)cc1NC(=O)CN1C(=O)NC2(CCc3ccccc32)C1=O (stereo unspecified)	i	i	i	89
O=C(NC(=S)Nc1ncc(Br)cc1Br)c1ccccc1	i	i	53.0	i
Cc1ccc(C(=O)Nc2ccccc2C(=O)NC(Cc2c[nH]c3ccccc23)C(=O)O)cc1 (stereo unspecified)	i	i	nt	nt
Cc1cccc2c(N=Nc3ccccc3)c(O)[nH]c12	45	i	nt	nt
CO[C@@H]1CN(C)C(=O)c2cc(NS(C)(=O)=O)ccc2OC[C@@H](C)N(CC2CCOCC2)C[C@H]1C	nt	nt	i	i
CC(C)COC(=O)n1ccc(C(=O)N2CCCCC2)n1	nt	i	i	i
C[C@@H]1CN([C@@H](C)CO)C(=O)c2cc(NC(=O)Cc3ccccc3)ccc2O[C@@H](C)CCCCO[C@@H]1CN(C)C(=O)Cc1ccccc1	nt	nt	i	i
CCNC(=O)C[C@H]1C=C[C@@H](NC(=O)C2CC2)[C@H](CO)O1	nt	nt	i	i
NNC(=O)c1ccc(COc2ccc3ccccc3c2)cc1	33	i	nt	nt
CC(C)CNC(=O)CN(C1CCCCC1)S(C)(=O)=O	i	i	i	i
O=C(CCS(=O)(=O)c1ccccc1)NC12CC3CC(CC(C3)C1)C2	i	97	i	i
C[C@@H]1CN([C@@H](C)CO)C(=O)c2cc(-c3cccnc3)cnc2O[C@@H]1CN(C)C(=O)Cc1cccnc1	nt	nt	i	i
CNC[C@H]1Oc2ccc(NC(=O)C3CCCCC3)cc2C(=O)N([C@@H](C)CO)C[C@H]1C	nt	nt	i	i
COc1ccc([C@H]2CC(=O)C=C(c3cccc(OC)c3)C2)cc1	i	i	i	i
COc1ccc(NC(=O)Nc2ccc(Br)cn2)cc1OC	i	i	i	i
SMILES	Wnt bcat act	MITF act	esBAF inh	Statin myotox sup
CCC(C)Sc1nnc(NC(=O)c2ccco2)s1 (stereo unspecified)	i	nt	50	i
CO[C@H]1CN(C)C(=O)c2cc(NC(=O)Nc3cc(F)ccc3F)ccc2OC[C@@H](C)N(C)C[C@@H]1C	nt	nt	i	i
CCc1cc2c(N=Nc3c(O)[nH]c4ccccc34)ncnc2s1	nt	i	nt	nt
CC(C)c1cn(CC[C@H]2CC[C@@H](NC(=O)C3CCCC3)[C@@H](CO)O2)nn1	nt	nt	i	i
Cc1ccc(C(=O)CSc2ccccn2)cc1	nt	i	49	i
O=C(Nc1ccccc1Cl)c1cccs1	nt	i	i	i
CCOCC(=O)NCc1ccc2c(c1)OCO2	nt	i	i	76.1
Cc1ccc(/C=N/NC(=O)c2cccs2)s1	nt	i	50	i
Cc1cc(C(=O)COC(=O)c2ccc(N)c([N+](=O)[O-])c2)c(C)n1-c1ccc2c(c1)OCO2	nt	i	i	i
COCCN(Cc1nc(-c2ccc(-c3ccccc3)cc2)oc1C)C(C)C	i	i	65	i
CO[C@@H]1CN(C)C(=O)c2ccc(NC(=O)c3ccccc3F)cc2OC[C@@H](C)N(C(=O)c2ccccc2F)C[C@H]1C	nt	nt	i	i
Clc1ccc(SCc2nc3ccccc3[nH]2)cc1	nt	119.3	i	i
O=Cc1cccc(OCc2cccc3ccccc23)c1	i	i	66	i
O=C(NCc1ccncc1)Nc1ccc2c(c1)OCO2	i	i	nt	nt
Cc1ccc(NC(=O)Nc2cnc3ccccc3c2)cc1	38.7	?	i	i
O=C(Nc1cccc([N+](=O)[O-])c1)Nc1ccc2c(c1)CCC2	i	i	i	i
Cc1ccc(Nc2nc(C)cs2)cc1	58	i	i	i
O=C(CSc1ncnc2ccccc12)N1CCNC1=O	i	i	42	i
Oc1ccc(-c2cn3ccccc3n2)cc1	38	i	i	i
CC1(C)Cc2c(C#N)c(N)n(-c3ccccc3)c(=O)c2CO1	i	i	i	82
Cc1cc(C)n(-c2nc3ccccc3c(=O)n2OCCOc2ccccc2)n1	nt	i	i	99
O=C(Nc1cccnc1)Nc1ccc2c(c1)OCO2	nt	nt	42	i
C[C@H](CO)N1C[C@H](C)[C@H](CN(C)CC2CC2)Oc2ccc(NC(=O)C3CC3)cc2CC1=O	nt	nt	i	i
CCn1cnc2cc(NC(=O)c3cccs3)ccc21	i	95	i	i
CCOC(=O)c1sc(=NC(=O)c2cccs2)n(C)c1C	39	i	i	i
SMILES	Wnt bcat act	MITF act	esBAF inh	Statin myotox sup
O=C(Nc1ccc(Cl)c(Cl)c1)N[C@@H]1CC[C@H](CCn2cc(C3CCCCC3)nn2)O[C@@H]1CO	nt	nt	i	i
Cc1noc(C)c1-c1csc(N2CCC(C(N)=O)CC2)n1	i	i	74.4	i
CC(C)(C)SCCNC(=O)COc1ccccc1	nt	i	i	i
COc1ccccc1OCc1nc2ccccc2[nH]1	64	?	i	i
c1ccc(CSc2snnc2-c2ccccc2)cc1	nt	nt	?	i
Cc1ccc(S(=O)(=O)N2CCN(C(=O)COC(=O)c3cc(C)oc3C)CC2)cc1	nt	i	i	98
CC=Cc1ccc2n(c1=O)C[C@H]1[C@H](CO)[C@@H](C(=O)N(C)C)N(Cc3cccc(F)c3)[C@@H]21 (mixture of isomers)	nt	nt	i	i
COc1ccc(C(=O)C(OC(=O)c2ccccc2)c2ccccc2)cc1 (stereo unspecified)	i	nt	84	i
O=C(C[C@@H]1C=C[C@@H](NC(=O)Nc2ccccc2)[C@@H](CO)O1)NCc1cccc(F)c1	nt	nt	i	i
Clc1ccc(CSc2snnc2-c2ccccc2)c(Cl)c1	38	nt	?	i
CCCNC(=O)N[C@@H]1CC[C@@H](CC(=O)NCCc2ccccc2)O[C@H]1CO	nt	nt	i	i
Cc1cc(C(=O)COC(=O)c2ccc(N)c([N+](=O)[O-])c2)c(C)n1Cc1ccc2c(c1)OCO2	37	i	89	i
OCCNc1nc2ccccc2n1CC(O)c1ccccc1 (stereo unspecified)	i	i	nt	nt
O=C(CCSc1ccc(Cl)cc1)NC12CC3CC(CC(C3)C1)C2	i	nt	50	i
COc1ccc(C(=O)NC(=S)NC(C)(C)C)cc1Br	i	i	58.9	i
